Reference: PubChem BioAssay (Tox21)
Inconclusive results are not listed. The source made the active and inactive calls. Unless noted, the call rests on the fitted dose curve; in most records, active means well fitted curve in the direction sought with a large enough effect in the repeat runs; inconclusive means weak or mixed curves; inactive means no such curve, though single readings can be large; an effect the other way counts as inactive or inconclusive. Positions of bridges follow the written chain, without caps; N, C: chain ends. Non-standard residues stand in square brackets, D forms with d. Residues, ends and D or L forms follow the SMILES beside them. *: point of attachment. X2 = CC[C@H](C)CCCCC(=O)*; Dab = NCC[C@H](N)C(=O)O

Experiments:
[1] = qHTS assay to test for compound auto fluorescence at 535 nm (green) in HEK293 cells (AID 720680)
[2] = qHTS assay to test for compound auto fluorescence at 460 nm (blue) in HEK293 cell free culture (AID 720681)
Method in brief: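 Blue fluorescence (Ex 405/Em 460 nm, triamterene-equivalent) was read immediately after pin transfer of compound or DMSO into medium (DMEM, 10% FBS) without cells.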

[3] = qHTS assay to test for compound auto fluorescence at 535 nm (green) in HEK293 cell free culture (AID 720682)
Method in brief: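 Each library compound, or DMSO control, is added by pintool to medium alone, comprising DMEM and 10% FBS. Emission at 535 nm following 485 nm excitation is quantified against fluorescein.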

[4] = qHTS assay to test for compound auto fluorescence at 590 nm (red) in HEK293 cell free culture (AID 720683)
Method in brief: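 Red-channel autofluorescence of compounds in culture medium (DMEM, 10% FBS), no cells, measured at 540/590 nm. Rose Bengal sodium is the reference fluorophore for equivalence.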

[5] = qHTS assay to test for compound auto fluorescence at 590 nm (red) in HepG2 cell free culture (AID 720684)
Method in brief: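 Plate contents were MEM with 10% FBS plus test compound or DMSO, no cells. Fluorescence was recorded with 540 nm excitation and 590 nm emission.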

[6] = qHTS assay to test for compound auto fluorescence at 460 nm (blue) in HepG2 cell free culture (AID 720685)
Method in brief: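 Compound (23 nL) or DMSO pinned into cell-free MEM with 10% FBS; blue fluorescence read at 405/460 nm excitation/emission, expressed as auto-fluorescence equivalency to triamterene.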

[7] = qHTS assay to test for compound auto fluorescence at 535 nm (green) in HepG2 cell free culture (AID 720686)
[8] = qHTS assay to test for compound auto fluorescence at 460 nm (blue) in HepG2 cells (AID 720687)
Method in brief: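 Blue-channel autofluorescence (Ex/Em 405/460 nm, triamterene-equivalent) was measured after 1 hr compound exposure at 37 C, 5% CO2. Cells were HepG2, plated overnight at 37 C in MEM plus 10% FBS.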

[9] = molecular target: Glucocorticoid receptor (Homo sapiens) (UniProt P04150); assay: qHTS assay to identify small molecule agonists of the glucocorticoid receptor (GR) signaling pathway (AID 720691; active means well fitted activation curve with a large enough effect in the signal ratio in the repeat runs, not every such curve was filed as active; the % refers to the signal ratio); settings: GR-bla HeLa, beta-lactamase reporter ratio, 18 h; activation: at 62.4 µM (top of the series)
Chain of Glucocorticoid receptor (Homo sapiens) (P04150 whole entry, looked up): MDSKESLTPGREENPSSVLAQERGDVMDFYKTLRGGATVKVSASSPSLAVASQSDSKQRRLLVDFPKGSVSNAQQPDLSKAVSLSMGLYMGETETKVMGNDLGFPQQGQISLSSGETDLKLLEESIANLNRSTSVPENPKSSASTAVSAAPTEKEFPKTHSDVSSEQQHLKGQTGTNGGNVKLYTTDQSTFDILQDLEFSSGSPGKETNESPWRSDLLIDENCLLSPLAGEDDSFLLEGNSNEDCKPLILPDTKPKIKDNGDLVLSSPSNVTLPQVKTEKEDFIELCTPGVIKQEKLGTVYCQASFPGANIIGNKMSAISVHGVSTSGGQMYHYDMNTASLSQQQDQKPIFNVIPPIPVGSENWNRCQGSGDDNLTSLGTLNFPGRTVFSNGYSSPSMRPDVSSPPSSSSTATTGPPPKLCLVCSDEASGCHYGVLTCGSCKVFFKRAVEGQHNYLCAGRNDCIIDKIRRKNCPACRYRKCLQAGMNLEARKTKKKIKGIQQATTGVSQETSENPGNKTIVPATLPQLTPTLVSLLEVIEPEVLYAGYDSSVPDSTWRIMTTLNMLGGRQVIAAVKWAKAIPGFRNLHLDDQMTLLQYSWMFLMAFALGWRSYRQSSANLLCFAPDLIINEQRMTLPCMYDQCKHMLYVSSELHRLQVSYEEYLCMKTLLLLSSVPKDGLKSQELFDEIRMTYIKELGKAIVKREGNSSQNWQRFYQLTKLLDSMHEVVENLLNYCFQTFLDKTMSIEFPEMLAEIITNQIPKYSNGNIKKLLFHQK
Method in brief: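 GR-bla HeLa cells carrying a GRE-driven beta-lactamase reporter, exposed to compounds for 18 h at 37 C. Reporter activation read as fluorescence after 2 h with LiveBLAzer B/G FRET substrate at room temperature.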

[10] = molecular target: Glucocorticoid receptor (Homo sapiens) (UniProt P04150); assay: qHTS assay to identify small molecule antagonists of the glucocorticoid receptor (GR) signaling pathway (AID 720692; active means well fitted inhibition curve with a large enough effect in the signal ratio in the repeat runs, not every such curve was filed as active; the % refers to the signal ratio)
Method in brief: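 GR-bla HeLa cells carrying a GRE-driven beta-lactamase reporter received compound after 4 h plating, then dexamethasone (5 nM final). After 18 h at 37C, the FRET substrate was loaded for 2 h at room temperature and fluorescence read.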

[11] = qHTS assay to identify small molecule antagonists of the glucocorticoid receptor (GR) signaling pathway - cell viability counter screen (AID 720693); further: nearly all actives have a fitted effect of over 55% in size
[12] = qHTS assay for identifying genotoxic compounds that show differential cytotoxicity against isogenic chicken DT40 cell lines with known DNA damage response pathways - Rev3 mutant cell line (AID 743014); further: nearly all actives have a fitted effect of over 55% in size; further: potency means the concentration at half of the fitted maximal effect
[13] = qHTS assay for identifying genotoxic compounds that show differential cytotoxicity against isogenic chicken DT40 cell lines with known DNA damage response pathways - Rad54/Ku70 mutant cell line (AID 743015); further: nearly all actives have a fitted effect of over 60% in size; further: potency means the concentration at half of the fitted maximal effect
[14] = qHTS assay to identify small molecule antagonists of the androgen receptor (AR) signaling pathway - cell viability counter screen (AID 743033; further: nearly all actives have a fitted effect of over 45% in size)
[15] = qHTS assay to identify small molecule antagonists of the androgen receptor (AR) signaling pathway using the MDA cell line - cell viability counter screen (AID 743041; further: nearly all actives have a fitted effect of over 45% in size)
Method in brief: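 R1881-driven MDA-kb2 AR-luc cells, 3,000/well, were dosed with library compounds for 16 h; cell health came from CellTiter-Fluor fluorescence in the reporter wells.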

[16] = molecular target: Androgen receptor (Homo sapiens) (UniProt P10275); assay: qHTS assay to identify small molecule antagonists of the androgen receptor (AR) signaling pathway (AID 743035; active means well fitted inhibition curve with a large enough effect in the signal ratio in the repeat runs, not every such curve was filed as active; the % refers to the signal ratio; further: potency means the concentration at half of the fitted maximal effect)
Chain of Androgen receptor (Homo sapiens) (P10275 whole entry, looked up): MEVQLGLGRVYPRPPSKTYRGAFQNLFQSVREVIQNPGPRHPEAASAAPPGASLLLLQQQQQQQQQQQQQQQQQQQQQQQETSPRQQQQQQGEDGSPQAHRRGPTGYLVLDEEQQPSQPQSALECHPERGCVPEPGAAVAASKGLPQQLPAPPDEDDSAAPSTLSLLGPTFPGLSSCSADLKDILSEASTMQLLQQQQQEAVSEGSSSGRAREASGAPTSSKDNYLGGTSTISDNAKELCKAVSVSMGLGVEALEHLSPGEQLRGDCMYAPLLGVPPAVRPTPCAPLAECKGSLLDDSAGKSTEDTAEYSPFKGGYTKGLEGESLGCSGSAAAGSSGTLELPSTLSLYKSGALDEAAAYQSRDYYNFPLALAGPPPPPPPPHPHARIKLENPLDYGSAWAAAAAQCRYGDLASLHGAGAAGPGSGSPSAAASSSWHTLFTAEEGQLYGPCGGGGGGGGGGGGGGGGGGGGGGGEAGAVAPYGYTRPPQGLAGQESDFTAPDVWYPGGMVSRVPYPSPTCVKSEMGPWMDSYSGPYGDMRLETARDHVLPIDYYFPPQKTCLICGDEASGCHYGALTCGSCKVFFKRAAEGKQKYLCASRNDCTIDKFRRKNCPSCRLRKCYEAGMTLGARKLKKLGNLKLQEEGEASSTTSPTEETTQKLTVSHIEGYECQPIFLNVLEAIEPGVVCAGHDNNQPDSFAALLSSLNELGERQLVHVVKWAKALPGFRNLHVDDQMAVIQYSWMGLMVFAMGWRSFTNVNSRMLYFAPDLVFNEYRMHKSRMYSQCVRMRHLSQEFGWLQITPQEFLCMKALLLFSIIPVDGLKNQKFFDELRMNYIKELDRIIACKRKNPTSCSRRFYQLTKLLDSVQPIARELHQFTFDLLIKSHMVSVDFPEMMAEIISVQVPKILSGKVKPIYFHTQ
Method in brief: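 HEK293 cells stably carrying UAS-beta-lactamase reporter, 2,000/well, given compounds plus R1881 agonist and incubated 16 h at 37C. LiveBLAzer B/G FRET substrate then added for 2 h at room temperature before fluorescence reading.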

[17] = molecular target: Androgen receptor (Homo sapiens) (UniProt P10275); assay: qHTS assay to identify small molecule agonists of the androgen receptor (AR) signaling pathway (AID 743036; active means well fitted activation curve with a large enough effect in the signal ratio in the repeat runs, with a control signal flat, not every such curve was filed as active; the % refers to the signal ratio)
Method in brief: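 Following a 4 h settling period, AR-UAS-bla HEK293 cells were dosed with compounds for 16 h at 37C. A 2 h room-temperature incubation with LiveBLAzer B/G FRET substrate preceded the fluorescence measurement.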

[18] = molecular target: Androgen receptor (Homo sapiens) (UniProt P10275); assay: qHTS assay to identify small molecule agonists of the androgen receptor (AR) signaling pathway using the MDA cell line (AID 743040; further: nearly all actives have a fitted effect of over 20% in size)
Method in brief: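 After a 5 h incubation at 37C and 0% CO2, MDA-kb2 reporter cells were dosed with compounds in DMSO and kept 16 h under the same conditions. Luciferase activity was then read as luminescence with ONE-Glo.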

[19] = molecular target: Androgen receptor (Homo sapiens) (UniProt P10275); assay: qHTS assay to identify small molecule antagonists of the androgen receptor (AR) signaling pathway using the MDA cell line (AID 743042; further: nearly all actives have a fitted effect of over 55% in size)
Method in brief: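 Antagonist mode: compounds plus R1881 agonist added to MDA-kb2 AR-luc cells, incubated 16 h at 37C. Luciferase reporter luminescence quantified, with multiplexed CellTiter-Fluor readout for cell viability.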

[20] = qHTS assay for identifying genotoxic compounds that show differential cytotoxicity against isogenic chicken DT40 cell lines with known DNA damage response pathways - wild type cell line (AID 743012); further: nearly all actives have a fitted effect of over 60% in size
Method in brief: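 Wild-type DT40 cells (300/well) exposed to compounds for 40 hours at 37 C/5% CO2. Viability read by CellTiter-Glo luminescence after 30 min at room temperature.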

Measured: Potency

CCN1C(=O)NC(c2ccccc2)C1=O (stereo unspecified)
not listed: [16] | [17] | [18] | [19] | [20]
inactive: all other assays above

Cn1c(=O)c2c(ncn2CCOC(=O)C(C)(C)Oc2ccc(Cl)cc2)n(C)c1=O
not listed: [13] | [16] | [17] | [18] | [19] | [20]
inactive: all other assays above

CS(=O)(=O)c1ccc(C2=C(c3ccccc3)C(=O)OC2)cc1
not listed: [16] | [17] | [18] | [19] | [20]
inactive: all other assays above

OCCN1CCN(CC/C=C2/c3ccccc3Sc3ccc(Cl)cc32)CC1
active: [12] 11.4 µM | [13] 11.4 µM
not listed: [14] | [20]
inactive: all other assays above

CCOC(=O)[C@H](CS)NCCN[C@@H](CS)C(=O)OCC
not listed: [13] | [16] | [17] | [18] | [19] | [20]
inactive: all other assays above

O=C(O)c1cc2ccccc2c(Cc2c(O)c(C(=O)O)cc3ccccc23)c1O
not listed: [12] | [16] | [17] | [18] | [19] | [20]
inactive: all other assays above

CCN(CC)c1ccc(N=Nc2ccc(S(=O)(=O)N(C)C)cc2)c(S(=O)(=O)NCC[n+]2ccccc2)c1
not listed: [13] | [20]
inactive: all other assays above

CCOc1cc(-c2nccc3cc(OC)c(OC)cc23)cc(OCC)c1OCC
active: [12] 6.68 µM | [13] 8.41 µM
not listed: [14] | [16] | [17] | [18] | [19] | [20]
inactive: all other assays above

CC(C)CN(C[C@@H](O)[C@H](Cc1ccccc1)NC(=O)O[C@@H]1CCOC1)S(=O)(=O)c1ccc(N)cc1
active: [16] 26.8 µM
not listed: [12] | [13] | [20]
inactive: all other assays above

CC[C@H](C)CCCCC(=O)N[C@@H](CCN)C(=O)N[C@H](C(=O)N[C@@H](CCN)C(=O)N[C@H]1CCNC(=O)[C@@H]([C@H](C)O)NC(=O)[C@H](CCN)NC(=O)[C@H](CCN)NC(=O)[C@H](CC(C)C)NC(=O)[C@@H](CC(C)C)NC(=O)[C@H](CCN)NC1=O)[C@@H](C)O (X2-[Dab]T[Dab][Dab][Dab][dL]L[Dab][Dab][dT]; lactam 4-C)
not listed: [12] | [13] | [14] | [16] | [17] | [18] | [19]
inactive: all other assays above

CC(C)CN(C[C@@H](O)[C@H](Cc1ccccc1)NC(=O)O[C@H]1CO[C@H]2OCC[C@H]21)S(=O)(=O)c1ccc(N)cc1
active: [13] 29.8 µM
not listed: [16] | [17] | [18] | [19] | [20]
inactive: all other assays above

O=C(OCCO)c1ccccc1O
not listed: [16] | [17] | [18] | [19] | [20]
inactive: all other assays above

C[C@H](CSC(=O)c1ccccc1)C(=O)N1C[C@@H](Sc2ccccc2)C[C@H]1C(=O)O
not listed: [16] | [17] | [18] | [19] | [20]
inactive: all other assays above
